# According to PubChem BioAssay:
# Activity calls are given as the source filed them.
# Columns and labels:
# [1] = tested on: Plasmodium falciparum Sir2 (PF13_0152, Sir2A); assay: Plasmodium falciparum Sir2A binding compounds – biochemical, small-molecule microarray, 635 nm fluorescence, primary screen (AID 1098); conditions: fluorescence 635 nm, higher = more signal;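 note: score merges spot fluorescence intensity with its signal-to-noise ratio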
# [2] = probe aDKK1 binding to arrayed compounds – biochemical, biotinylated probe, 635/667 nm fluorescence, primary screen (AID 1099); conditions: small-molecule microarray, higher = more signal;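 note: score merges 667nm spot fluorescence with signal to noise across triplicate slides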
# [3] = probe aCHRDL2 binding to arrayed compounds – biochemical, biotinylated probe, 635/667 nm fluorescence, primary screen (AID 1100); conditions: small-molecule microarray, higher = more signal
# [4] = change in splice reporter luminescence, either direction, cell-based, HEK293, spliceosome inhibition project, primary screen (AID 1101); conditions: HEK293 splicing luciferase reporter, 24 h, higher = more signal, called active from +8 up or from −8 down;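 note: HEK293 cells carrying a splicing-competent luciferase reporter gene; test concentration not given here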
# [5] = target: Fibroblast growth factor 10 (Homo sapiens) (UniProt O15520); assay: compounds binding fibroblast growth factor 10 – biochemical, small-molecule microarray, 635 nm fluorescence, primary screen (AID 1102); conditions: FGF10 binding, fluorescence 635 nm, higher = more signal
# Fibroblast growth factor 10 (Homo sapiens), sequence (O15520 whole entry, looked up): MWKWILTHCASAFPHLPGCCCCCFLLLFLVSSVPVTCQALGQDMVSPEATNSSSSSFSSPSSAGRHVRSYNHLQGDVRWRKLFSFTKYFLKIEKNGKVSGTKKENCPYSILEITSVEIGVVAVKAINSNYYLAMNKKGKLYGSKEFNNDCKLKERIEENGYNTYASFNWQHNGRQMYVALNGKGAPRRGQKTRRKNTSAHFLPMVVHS
# [6] = tested on: glycogen synthase kinase-3 (GSK3A per assay name; protocol says GSK3B); assay: compounds binding glycogen synthase kinase-3 – biochemical, small-molecule microarray, 635 nm fluorescence, GSK3A, primary screen (AID 1103); conditions: fluorescence 635 nm, higher = more signal; note: the record names both GSK3A and GSK3B
# [7] = target: Epidermal growth factor receptor (Homo sapiens) (UniProt P00533); assay: compounds binding epidermal growth factor receptor – biochemical, small-molecule microarray, 635 nm fluorescence, primary screen (AID 1104); conditions: EGFR binding, higher = more signal;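 note: score merges 667 nm emission intensity with spot signal to noise over triplicate slides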
# Epidermal growth factor receptor (Homo sapiens), sequence (P00533 whole entry, looked up): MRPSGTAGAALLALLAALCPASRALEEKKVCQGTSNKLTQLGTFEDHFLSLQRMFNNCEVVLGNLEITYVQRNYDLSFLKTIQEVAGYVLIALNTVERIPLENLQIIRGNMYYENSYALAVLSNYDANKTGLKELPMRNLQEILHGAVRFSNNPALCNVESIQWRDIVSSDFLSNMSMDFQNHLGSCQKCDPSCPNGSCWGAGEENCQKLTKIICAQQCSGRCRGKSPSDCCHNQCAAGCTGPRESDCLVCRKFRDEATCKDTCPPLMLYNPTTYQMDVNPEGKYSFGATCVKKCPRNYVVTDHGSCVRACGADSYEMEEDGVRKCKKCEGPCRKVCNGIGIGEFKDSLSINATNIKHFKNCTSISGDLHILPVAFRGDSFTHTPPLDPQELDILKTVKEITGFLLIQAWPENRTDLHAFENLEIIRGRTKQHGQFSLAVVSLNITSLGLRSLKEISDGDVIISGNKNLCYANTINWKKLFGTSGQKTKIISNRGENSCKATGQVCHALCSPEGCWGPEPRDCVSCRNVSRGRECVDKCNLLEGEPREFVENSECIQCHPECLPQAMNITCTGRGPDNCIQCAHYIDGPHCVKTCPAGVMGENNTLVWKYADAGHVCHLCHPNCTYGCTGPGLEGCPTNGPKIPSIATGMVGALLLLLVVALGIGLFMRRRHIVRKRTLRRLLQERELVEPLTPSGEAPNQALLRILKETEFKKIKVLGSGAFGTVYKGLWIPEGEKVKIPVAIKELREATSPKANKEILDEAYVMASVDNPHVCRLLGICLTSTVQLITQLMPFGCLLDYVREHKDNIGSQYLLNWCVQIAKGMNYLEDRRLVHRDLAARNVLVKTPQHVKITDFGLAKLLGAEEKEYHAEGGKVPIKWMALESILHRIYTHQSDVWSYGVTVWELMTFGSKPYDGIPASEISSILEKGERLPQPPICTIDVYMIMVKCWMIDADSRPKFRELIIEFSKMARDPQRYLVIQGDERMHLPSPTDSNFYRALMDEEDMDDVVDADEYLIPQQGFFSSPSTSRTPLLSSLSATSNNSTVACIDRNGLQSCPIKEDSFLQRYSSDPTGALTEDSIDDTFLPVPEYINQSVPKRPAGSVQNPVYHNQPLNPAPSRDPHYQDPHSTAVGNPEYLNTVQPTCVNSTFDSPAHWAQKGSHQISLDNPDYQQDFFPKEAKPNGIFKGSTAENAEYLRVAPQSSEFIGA
# [8] = target: Follistatin-related protein 3 (Homo sapiens) (UniProt O95633); assay: compounds binding follistatin-related protein 3 – biochemical, small-molecule microarray, 635 nm fluorescence, primary screen (AID 1105); conditions: FSTL3 binding, higher = more signal;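 note: score merges emission near 667 nm and signal to noise per printed spot across three slides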
# Follistatin-related protein 3 (Homo sapiens), sequence (O95633 whole entry, looked up): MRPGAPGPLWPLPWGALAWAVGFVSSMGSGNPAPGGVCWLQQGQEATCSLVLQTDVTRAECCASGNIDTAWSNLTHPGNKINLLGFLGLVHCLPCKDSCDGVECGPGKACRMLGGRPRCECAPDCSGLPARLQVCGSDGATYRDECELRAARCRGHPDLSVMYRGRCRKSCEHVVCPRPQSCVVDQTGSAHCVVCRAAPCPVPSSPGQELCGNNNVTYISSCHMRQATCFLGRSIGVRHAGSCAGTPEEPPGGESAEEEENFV
# [9] = target: Dickkopf-related protein 1 (Homo sapiens) (UniProt O94907); assay: small molecules binding DKK1 protein – biochemical, small-molecule microarray, 635 nm fluorescence scan, primary screen (AID 1106); conditions: higher = more signal;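 note: score merges emission near 667 nm with signal to noise over three replicate slides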
# Dickkopf-related protein 1 (Homo sapiens), sequence (O94907 whole entry, looked up): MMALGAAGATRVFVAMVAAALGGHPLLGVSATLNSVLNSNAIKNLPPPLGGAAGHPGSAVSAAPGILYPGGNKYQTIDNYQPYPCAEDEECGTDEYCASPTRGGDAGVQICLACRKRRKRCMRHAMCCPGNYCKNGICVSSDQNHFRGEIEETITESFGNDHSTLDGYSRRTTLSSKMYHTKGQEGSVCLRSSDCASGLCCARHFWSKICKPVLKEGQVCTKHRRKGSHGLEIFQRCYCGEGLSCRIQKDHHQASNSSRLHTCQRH
# [10] = tested on: Inhibin beta A chain (activin A); assay: small molecules binding activin A – biochemical, small-molecule microarray, 635 nm fluorescence scan, primary screen (AID 1107); conditions: INHBA, higher = more signal;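 note: mouse activin A protein probed at 4.33 µg/mL on printed slides; score merges bound-protein fluorescence near 667 nm with spot signal-to-noise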
# [11] = tested on: Human papillomavirus type 1a protein E7 (residues 44-93); assay: small molecules binding HPV E7 44-93 – biochemical, small-molecule microarray, residues 44-93, 635 nm fluorescence, primary screen (AID 1108); conditions: fluorescence 635 nm, higher = more signal;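 note: E7 fragment applied at 1 µg/mL in TBST for 1 h at 4 C; score combines spot fluorescence with its signal to noise ratio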
# [12] = hepatitis C replication reporter changes, two-sided – Huh7 cells, luciferase reporter, HCV replication inhibitor project, primary screen (AID 1109); conditions: Huh7 HCV replicon luciferase reporter, 48 h; higher = more signal;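 note: huh7 hepatoma cells harbouring a luciferase neomycin HCV replicon reporter; luciferase luminescence as measure of HCV replicon replication; test concentration not given here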
# [13] = target: Left-right determination factor 2 (Homo sapiens) (UniProt O00292); assay: small molecules binding LEFTY2 protein – biochemical, small-molecule microarray, 635 nm fluorescence scan, primary screen (AID 1110); conditions: higher = more signal
# Left-right determination factor 2 (Homo sapiens), sequence (O00292 whole entry, looked up): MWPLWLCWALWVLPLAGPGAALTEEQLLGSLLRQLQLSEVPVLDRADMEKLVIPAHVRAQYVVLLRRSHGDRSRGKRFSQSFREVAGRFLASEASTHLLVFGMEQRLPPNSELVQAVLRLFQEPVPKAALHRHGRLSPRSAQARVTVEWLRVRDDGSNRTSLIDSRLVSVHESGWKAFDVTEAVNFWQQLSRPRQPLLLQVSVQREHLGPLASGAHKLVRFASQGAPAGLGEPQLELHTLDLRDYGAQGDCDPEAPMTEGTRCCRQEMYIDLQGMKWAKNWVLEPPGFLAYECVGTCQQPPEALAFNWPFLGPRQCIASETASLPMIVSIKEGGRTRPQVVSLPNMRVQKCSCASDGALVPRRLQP
# [14] = target: Calmodulin-1 (Homo sapiens) (UniProt P0DP23); assay: small molecules binding calmodulin-1 with EGTA – biochemical, small-molecule microarray, Cy5-labelled CALM1, profiling panel (AID 1111); conditions: Cy5-CALM1 binding fluorescence, higher = more signal;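 note: labelled calmodulin applied in Tris saline Tween buffer holding calcium plus EGTA and DTT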
# [15] = target: Calmodulin-1 (Homo sapiens) (UniProt P0DP23); assay: small molecules binding Ca-loaded calmodulin-1 – biochemical, small-molecule microarray, Cy5-labelled CALM1, plus calcium, artefact control for SMM control-protein annotation, profiling panel (AID 1112); conditions: Cy5-CALM1 binding fluorescence, higher = more signal;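 note: score merges spot fluorescence with signal to noise from triplicate slides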
# [16] = probe aWnt5a binding to arrayed compounds – biochemical, biotinylated probe, 635/667 nm fluorescence, primary screen (AID 1113); conditions: small-molecule microarray, higher = more signal;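 note: score merges 667 nm fluorescence intensity with signal-to-noise per printed feature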
# [17] = probe aShh binding to arrayed compounds – biochemical, biotinylated probe, 635/667 nm fluorescence, primary screen (AID 1114); conditions: small-molecule microarray, higher = more signal;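 note: probe is biotin-labelled aShh protein from a stem cell growth factor screen; measures binding of labelled protein to compounds printed on the slide; score merges feature fluorescence at 667 nm with signal-to-noise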
# [18] = probe aNog binding to arrayed compounds – biochemical, biotinylated probe, 635/667 nm fluorescence, primary screen (AID 1115); conditions: small-molecule microarray, higher = more signal;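 note: probe is biotinylated aNog protein used at 0.15 µg/mL for 1 h at 4 C; z-score combines 667 nm fluorescence of each spot with its signal to noise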
# [19] = target: Torsin-1A-interacting protein 1 (Homo sapiens) (UniProt Q5JTV8); assay: compound microarray binding of lysate hLAP1 – cell lysate, small-molecule microarray, COS7 lysate, 635/667 nm fluorescence, primary screen (AID 1116); conditions: 635 nm fluorescence, higher = more signal
# Torsin-1A-interacting protein 1 (Homo sapiens), sequence (Q5JTV8 whole entry, looked up): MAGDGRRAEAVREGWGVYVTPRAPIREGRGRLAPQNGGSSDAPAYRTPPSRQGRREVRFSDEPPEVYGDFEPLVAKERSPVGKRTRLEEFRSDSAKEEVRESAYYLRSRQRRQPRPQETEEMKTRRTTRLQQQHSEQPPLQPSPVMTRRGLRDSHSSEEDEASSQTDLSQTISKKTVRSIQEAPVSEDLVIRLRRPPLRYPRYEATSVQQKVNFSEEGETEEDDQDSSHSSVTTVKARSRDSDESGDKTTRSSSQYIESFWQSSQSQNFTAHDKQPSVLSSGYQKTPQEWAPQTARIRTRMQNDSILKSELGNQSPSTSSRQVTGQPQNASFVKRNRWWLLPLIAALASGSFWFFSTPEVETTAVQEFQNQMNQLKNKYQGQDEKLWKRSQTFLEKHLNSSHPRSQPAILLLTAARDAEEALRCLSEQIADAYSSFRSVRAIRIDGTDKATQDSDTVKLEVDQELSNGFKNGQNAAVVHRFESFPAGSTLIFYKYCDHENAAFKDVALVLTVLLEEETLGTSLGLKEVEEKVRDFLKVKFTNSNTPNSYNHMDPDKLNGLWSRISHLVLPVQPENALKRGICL
# [20] = target: Alpha-bungarotoxin (Bungarus multicinctus) (UniProt P60615); assay: compounds binding labelled alpha-BTX control protein – biochemical, small-molecule microarray, Alexa647 label, 635/667 nm fluorescence, artefact control for SMM control protein annotation, profiling panel (AID 1117); conditions: alpha-BTX-A647 binding fluorescence, higher = more signal
# Alpha-bungarotoxin (Bungarus multicinctus), sequence (P60615 whole entry, looked up): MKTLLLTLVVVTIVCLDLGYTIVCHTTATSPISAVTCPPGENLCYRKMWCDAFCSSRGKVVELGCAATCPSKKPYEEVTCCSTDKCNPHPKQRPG
structure (smiles),measurement,setting,value
C=C(C)C1C(=C)CN([C@H](CO)c2ccccc2)C1=O (stereo not given in full),composite z-score,[1],1.35
same,composite z-score,[2],-0.172
same,composite z-score,[3],0.22
same,z-score,[4],-0.622 (inactive)
same,composite z-score,[5],-0.0267
same,composite z-score,[6],-0.599
same,composite z-score,[7],-0.476
same,composite z-score,[8],-0.0684
same,composite z-score,[9],-0.153
same,composite z-score,[10],1.36
same,composite z-score,[11],0.317
same,z-score,[12],-0.25
same,composite z-score,[13],-0.065
same,composite z-score,[14],-0.911
same,composite z-score,[15],-0.968
same,composite z-score,[16],-0.0459
same,composite z-score,[17],-0.154
same,composite z-score,[18],-0.229
same,composite z-score,[19],-0.486
same,composite z-score,[20],-0.605
COC(=O)[C@@]1(Cc2ccccc2)[C@H]2c3cc(C(=O)N4CCCC4)n(Cc4cccc5ccccc45)c3C[C@H]2CN1C(=O)c1ccccc1,composite z-score,[1],0.473
same,composite z-score,[2],2.15
same,composite z-score,[3],1.44
same,z-score,[4],-1.33 (inactive)
same,composite z-score,[5],0.664
same,composite z-score,[6],-0.348
same,composite z-score,[7],0.0512
same,composite z-score,[8],0.272
same,composite z-score,[9],-0.922
same,composite z-score,[10],1.07
same,composite z-score,[11],0.696
same,z-score,[12],-1.55
same,composite z-score,[13],-0.188
same,composite z-score,[14],1.51
same,composite z-score,[15],1.42
same,composite z-score,[16],0.816
same,composite z-score,[17],1.96
same,composite z-score,[18],0.714
same,composite z-score,[19],0.434
same,composite z-score,[20],0.645
COc1ccc(C(O)C2C=CC3C(=O)NC(=O)C3N2Nc2ccccn2)c2ccccc12 (stereo not given),composite z-score,[1],0.157
same,composite z-score,[2],0.046
same,composite z-score,[3],0.108
same,z-score,[4],0.841 (inactive)
same,composite z-score,[5],0.392
same,composite z-score,[6],-0.39
same,composite z-score,[7],0.307
same,composite z-score,[8],0.16
same,composite z-score,[9],0.378
same,composite z-score,[10],0.804
same,composite z-score,[11],-0.266
same,z-score,[12],0.307
same,composite z-score,[13],0.315
same,composite z-score,[14],-0.0051
same,composite z-score,[15],-0.194
same,composite z-score,[16],-0.219
same,composite z-score,[17],0.147
same,composite z-score,[18],-0.0863
same,composite z-score,[19],-0.259
same,composite z-score,[20],0.172
C=CCC(OC(C)=O)[C@@H]1[C@@H](N(Cc2ccc(-c3cccc(C(F)(F)F)c3)o2)C(=O)Cc2ccc(F)cc2)c2cc(OCCCO)ccc2N1C(=O)Cc1ccc(OC)cc1 (stereo not given in full),composite z-score,[1],-0.0392
same,composite z-score,[2],-0.264
same,composite z-score,[3],0.385
same,z-score,[4],-1.59 (inactive)
same,composite z-score,[5],-0.0139
same,composite z-score,[6],-2.4
same,composite z-score,[7],-0.983
same,composite z-score,[8],-0.106
same,composite z-score,[9],-0.731
same,composite z-score,[10],0.898
same,composite z-score,[11],-2.04
same,z-score,[12],-1.36
same,composite z-score,[13],-0.665
same,composite z-score,[14],-0.718
same,composite z-score,[15],-0.751
same,composite z-score,[16],-0.18
same,composite z-score,[17],-0.138
same,composite z-score,[18],-0.463
same,composite z-score,[19],-0.354
same,composite z-score,[20],-0.167
C=C(/C(=C/C[C@@H](OC(C)=O)c1ccc(OCCO)cc1)c1cnc2ccccc2c1)C(C)C,composite z-score,[1],1.2
same,composite z-score,[2],-0.229
same,composite z-score,[3],0.0459
same,z-score,[4],-0.837 (inactive)
same,composite z-score,[5],0.528
same,composite z-score,[6],-0.0912
same,composite z-score,[7],-0.103
same,composite z-score,[8],0.77
same,composite z-score,[9],0.218
same,composite z-score,[10],1.5
same,composite z-score,[11],1.32
same,z-score,[12],-1.19
same,composite z-score,[13],0.49
same,composite z-score,[14],-0.196
same,composite z-score,[15],-0.541
same,composite z-score,[16],-0.091
same,composite z-score,[17],0.111
same,composite z-score,[18],0.0541
same,composite z-score,[19],0.113
same,composite z-score,[20],0.249
O=C1O[C@H](c2ccccc2)[C@H](c2ccccc2)N2[C@H]1[C@@H](C(=O)Nc1nc3ccccc3s1)[C@]1(C(=O)Nc3ccc(C#CC4(O)CCCCCC4)cc31)[C@H]2c1ccc(OCCO)cc1,composite z-score,[1],1.17
same,composite z-score,[2],0.507
same,composite z-score,[3],0.531
same,z-score,[4],0.053 (inactive)
same,composite z-score,[5],1.24
same,composite z-score,[6],1.02
same,composite z-score,[7],0.662
same,composite z-score,[8],0.714
same,composite z-score,[9],0.525
same,composite z-score,[10],0.523
same,composite z-score,[11],0.877
same,z-score,[12],-2.09
same,composite z-score,[13],0.426
same,composite z-score,[14],1.91
same,composite z-score,[15],0.0521
same,composite z-score,[16],-0.0381
same,composite z-score,[17],-0.0446
same,composite z-score,[18],0.287
same,composite z-score,[19],1.55
same,composite z-score,[20],1.77
